Sampled rows, rich in hits. Any-hit rate of the full collection: about 18%.
TDP1 inh: TDP1 (human) enzyme inhibition. Q9NUW8. recombinant TDP1, AlphaScreen DNA substrate cleavage. Potency, µM (series often up to 130 µM), without a hit: at the highest dose activity change, negative = inhibition, most hits filed as inhibitors. 350,000 tested, 0.28% active. AID 485290; note: potency is the fitted concentration of half-maximal effect; % is set by controls: 0 for no effect and ±100 for the full control effect; nearly all actives have a fitted effect of over 40% in size
Target sequence (Q9NUW8 whole entry, looked up): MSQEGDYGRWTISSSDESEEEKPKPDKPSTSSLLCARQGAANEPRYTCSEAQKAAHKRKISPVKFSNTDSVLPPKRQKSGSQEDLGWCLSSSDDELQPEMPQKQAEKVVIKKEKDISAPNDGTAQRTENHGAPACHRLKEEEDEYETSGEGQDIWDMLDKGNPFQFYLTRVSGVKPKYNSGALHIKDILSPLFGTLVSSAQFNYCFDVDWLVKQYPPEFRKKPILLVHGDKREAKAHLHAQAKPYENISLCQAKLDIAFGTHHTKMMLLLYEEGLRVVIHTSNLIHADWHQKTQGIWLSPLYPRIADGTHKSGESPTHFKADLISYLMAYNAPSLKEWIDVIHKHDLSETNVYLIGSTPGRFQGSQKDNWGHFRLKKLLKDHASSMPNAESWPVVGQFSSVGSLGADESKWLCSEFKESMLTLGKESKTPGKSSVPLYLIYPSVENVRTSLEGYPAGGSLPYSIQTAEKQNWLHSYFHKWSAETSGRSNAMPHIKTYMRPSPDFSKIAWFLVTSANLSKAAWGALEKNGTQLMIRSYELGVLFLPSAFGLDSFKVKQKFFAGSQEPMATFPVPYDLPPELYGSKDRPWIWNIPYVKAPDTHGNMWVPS
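Recombinant human Tdp1 (E. coli-expressed, 1 nM final) preincubated with compounds 15 min at room temperature, then 5'-biotin/3'-phosphotyrosine-FITC DNA substrate (15 nM final) added for 5 min. AlphaScreen beads (10 ug/ml final) added 10 min; cleavage lowers signal.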
IL-1B inflam inh: inflammasome signaling inhibition, IL-1 beta readout. THP-1 LPS/ATP IL-1B secretion, AlphaLISA, 16 h; hits give low values. activity change, % at 57.5 µM. 360,000 tested, 4.7% active; in the data active = activity change below about -50%; inconclusive = mostly about -30% to -49%; note: % is set by controls: 0 for no effect and ±100 for the full control effect
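THP-1 cells pretreated 1 hr with compounds (up to 57.5 uM final), then stimulated with LPS (250 ng/mL final) plus ATP (1.25 mM final); secreted IL-1B measured by AlphaLISA after 16 hr, decreased signal indicating inhibition.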
HepG2 tox: HepG2 cytotoxicity, counter-screen for TGF-b inhibitors | AID 588856 | Potency, µM (top dose mostly 46.1 µM), without a hit: at the top dose activity change, negative = cytotoxicity, actives largely listed as cytotoxic | 410,000 tested, 0.76% active | HepG2 CAGA-GFP viability, ATP luminescence, 18 h; note: potency is the fitted concentration of half-maximal effect
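HepG2 CAGA-GFP cells (1000/well, DMEM with 1% FBS) received compound, then TGF-beta at 500 pg/mL final, and were incubated 18 hours at 37 degrees C. Viability was read by CellTiter-Glo luminescence. Media-only wells were set as complete cell-killing and DMSO as no toxicity.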
TGFb inhibitor: TGF-b pathway inhibition. HepG2 CAGA-GFP TGF-b/SMAD3 reporter, GFP fluorescence, 18 h; TGF-beta stimulated, 500 pg/mL final. Potency, µM (doses to about 46.1 µM), without a hit: at the highest dose activity, negative = inhibition, actives largely listed as inhibitors. 410,000 tested, 1.2% active; note: potency is the fitted concentration of half-maximal effect; % is set by controls: 0 for no effect and ±100 for the full control effect; nearly all actives have a fitted effect of over 65% in size
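HEPG2 CAGA-GFP reporter cells (1000/well, DMEM with 1% FBS) received compounds, then recombinant TGF-beta at 500 pg/mL final for 18 hours at 37 degrees C. Per-cell GFP summed per well was normalised to unstimulated and stimulated DMSO controls before curve fitting.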
DT40 TDP1 CPT: growth inhibition of DT40 Tdp1-/-;hTDP1 cells with camptothecin (screen for TDP1 inhibitors) | chicken DT40 Tdp1-/-;hTDP1 cells + 20 nM CPT, ATP luminescence, 48 h | Potency, µM (highest dose often 46.2 µM), for inactives: top-dose activity change, negative = growth inhibition, actives largely listed as inhibitors | 420,000 tested, 12% active; note: potency is the fitted concentration of half-maximal effect; % is set by controls: 0 for no effect and ±100 for the full control effect; nearly all actives have a fitted effect of over 55% in size
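Chicken DT40 Tdp1-/- cells stably complemented with human TDP1 were seeded at 400 cells/well in medium containing 20 nM camptothecin, exposed to pin-transferred compounds, and grown at 37 °C for at least 48 hr. Viability was read as ATP luminescence.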
DT40 TDP1 no CPT: qHTS for Inhibitors of human tyrosyl-DNA phosphodiesterase 1 (TDP1): qHTS in cells in absence of CPT. Potency, µM (series often up to 46.2 µM), without a hit: top-dose activity change, negative = growth inhibition, most hits filed as inhibitors. AID 686978, 2013. DT40 Tdp1-/- hTDP1 cells, no CPT, ATP luminescence, 48 h. 420,000 tested, 15% active; note: potency is the fitted concentration of half-maximal effect; % is set by controls: 0 for no effect and ±100 for the full control effect; nearly all actives have a fitted effect of over 55% in size
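No-CPT arm: Tdp1-/-;hTDP1 DT40 cells (400/well) plus compounds, incubated ≥48 hr at 37 °C. Readout CellTiter-Glo luminescence.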
Numbers without * were called inactive; ! = not active in a repeat; [ ] = remark or other dose. Unless noted, calls come from the whole dose curve; as a rule, active = well fitted curve in the direction sought with a large enough effect; inconclusive = small, poorly fitted or top-dose-only effect, or another doubt; inactive = no such curve, though single readings can be large; an effect the other way counts as inactive or inconclusive.

What do the screens show for `COc1ccc(N(CC(=O)N2CC=C(c3ccccc3)CC2)S(=O)(=O)c2c(C)noc2C)cc1`?
TDP1 inh: 5%; IL-1B inflam inh: 9; HepG2 tox: 0%; TGFb inhibitor: 2%; DT40 TDP1 CPT: inconclusive; DT40 TDP1 no CPT: 23µM*

What do the screens show for `O=C(C[n+]1csc2ccccc21)c1cccc([N+](=O)[O-])c1`?
HepG2 tox: -5%; TGFb inhibitor: -28%; DT40 TDP1 CPT: 11µM*; DT40 TDP1 no CPT: 10µM*

Results for Cc1c(C(=O)O)sc2nc3n(c(=O)c12)CCC3 ?
TDP1 inh: 14µM*; IL-1B inflam inh: -3; HepG2 tox: 15%; TGFb inhibitor: -1%; DT40 TDP1 CPT: -28%; DT40 TDP1 no CPT: inconclusive

How did CN(C)S(=O)(=O)c1cccc(COC(=O)CNC(=O)c2ccc(Br)o2)c1 do in these assays?
TDP1 inh: -10%; IL-1B inflam inh: -3; HepG2 tox: -2%; TGFb inhibitor: -23%; DT40 TDP1 CPT: 11%; DT40 TDP1 no CPT: -3%

What do the screens show for `CCCCCc1c(CC)ncn1CCc1ccccc1OC`?
IL-1B inflam inh: inconclusive; DT40 TDP1 CPT: 4.6µM*; DT40 TDP1 no CPT: 2.9µM*

Results for O=C(Nc1ccccc1)/C(=C/c1ccc(F)cc1)NC(=O)c1ccco1 ?
TDP1 inh: 8%; IL-1B inflam inh: 13; HepG2 tox: -8%; TGFb inhibitor: -18%; DT40 TDP1 CPT: 19%; DT40 TDP1 no CPT: 4%

Results for CC(=O)c1ccccc1[N+](=O)[O-] ?
TDP1 inh: 5%

Results for CCS(=O)(=O)c1ccc2oc(SCC(=O)NC34CC5CC(CC(C5)C3)C4)nc2c1 ?
TDP1 inh: 1%; IL-1B inflam inh: -23; HepG2 tox: -13%; TGFb inhibitor: -25%; DT40 TDP1 CPT: inconclusive; DT40 TDP1 no CPT: 13µM*

How did COC(=O)c1c(NC(=O)/C=C/C(=O)O)sc(C)c1-c1ccc(C)c(C)c1 do in these assays?
TDP1 inh: 3%; IL-1B inflam inh: -95*; HepG2 tox: -106%; TGFb inhibitor: inconclusive; DT40 TDP1 CPT: inconclusive; DT40 TDP1 no CPT: inconclusive

How did O=C(NS(=O)(=O)c1ccc(F)cc1)O[C@@H]1C(=O)c2cc(Br)ccc2O[C@H]1c1ccc2c(c1)OCO2 do in these assays?
TDP1 inh: 9%

How did Cc1cc(NC(=O)/C=C/c2cccc(F)c2)n(-c2nc3ccccc3[nH]2)n1 do in these assays?
TDP1 inh: 11%; IL-1B inflam inh: 0; HepG2 tox: -46%; TGFb inhibitor: -28%; DT40 TDP1 CPT: 23µM*; DT40 TDP1 no CPT: 12µM*

How did O=C(O)Cc1cn(Cc2cccc(Cl)c2)c2ccccc12 do in these assays?
TDP1 inh: -3%; IL-1B inflam inh: 3; HepG2 tox: 9%; TGFb inhibitor: 7%; DT40 TDP1 CPT: 1%; DT40 TDP1 no CPT: -9%

Results for Cc1ccc(SCC(=O)NC(=O)NC2CCCC2)c(C)c1 ?
TDP1 inh: -19%; IL-1B inflam inh: -1; HepG2 tox: -10%; TGFb inhibitor: -10%; DT40 TDP1 CPT: -7%; DT40 TDP1 no CPT: -26%

What do the screens show for `COCCNC(=O)/C(=C/c1ccccc1Cl)c1ccccc1`?
TDP1 inh: 0%; IL-1B inflam inh: inconclusive; HepG2 tox: -15%; TGFb inhibitor: -16%; DT40 TDP1 CPT: 29µM*; DT40 TDP1 no CPT: inconclusive

What do the screens show for `COc1ccc(C(=O)N2CCN(c3ncccn3)CC2)cc1[N+](=O)[O-]`?
TDP1 inh: 1%; IL-1B inflam inh: 0; HepG2 tox: -8%; TGFb inhibitor: -1%; DT40 TDP1 CPT: 0%; DT40 TDP1 no CPT: inconclusive

How did COc1cc(OC)cc(C(=O)NCC(=O)OCC(=O)/C=C2/N(C)c3ccccc3C2(C)C)c1 do in these assays?
TDP1 inh: 9%; IL-1B inflam inh: -60*; HepG2 tox: -43%; TGFb inhibitor: -14%; DT40 TDP1 CPT: inconclusive; DT40 TDP1 no CPT: 16µM*

Results for COc1ccc(C(=O)N2CC(=O)Nc3ccc(C)cc3C2c2ccc(F)cc2)c(OC)c1 (stereo not given) ?
TDP1 inh: 0%; HepG2 tox: -8%; TGFb inhibitor: 2%; DT40 TDP1 CPT: 21µM*; DT40 TDP1 no CPT: inconclusive

Results for COc1ccc(-c2csc(Nc3ccccc3)n2)cc1 ?
TDP1 inh: 3%; IL-1B inflam inh: -56*; HepG2 tox: 5%; TGFb inhibitor: -29%; DT40 TDP1 CPT: inconclusive; DT40 TDP1 no CPT: inconclusive

What do the screens show for `COc1ccc(C2=NN(C(=O)c3cccc([N+](=O)[O-])c3)C(c3cccc([N+](=O)[O-])c3)C2)cc1` (stereo not given)?
TDP1 inh: 3%; IL-1B inflam inh: -4; HepG2 tox: -11%; TGFb inhibitor: -1%; DT40 TDP1 CPT: 3%; DT40 TDP1 no CPT: -14%

How did CCCC1NC(C(=O)O)Cc2c1[nH]c1ccccc21 (stereo not given) do in these assays?
TDP1 inh: -11%; IL-1B inflam inh: 11; HepG2 tox: 17%; TGFb inhibitor: 3%; DT40 TDP1 CPT: inconclusive; DT40 TDP1 no CPT: inconclusive

How did CCCCCn1c(CCCNC(=O)CC)nc2ccccc21 do in these assays?
TDP1 inh: 3%; IL-1B inflam inh: 38; HepG2 tox: -27%; TGFb inhibitor: -6%; DT40 TDP1 CPT: 21µM*; DT40 TDP1 no CPT: 16µM*

Results for CC(=O)Nc1cc(-c2ccc(C(=O)NC3CC3)cc2)cn2c(-c3cccc(C(C)=O)c3)cnc12 ?
IL-1B inflam inh: -19; HepG2 tox: -10%; TGFb inhibitor: -7%; DT40 TDP1 CPT: inconclusive; DT40 TDP1 no CPT: 23µM*

How did CS(=O)(=O)c1nc2ccccc2n1Cc1ccccc1 do in these assays?
TDP1 inh: 5%; IL-1B inflam inh: 12; HepG2 tox: 5%; TGFb inhibitor: 5%; DT40 TDP1 CPT: inconclusive; DT40 TDP1 no CPT: -1%

How did CC(C)OC(=O)c1c(NS(=O)(=O)c2ccccc2)sc2c1CCCC2 do in these assays?
TDP1 inh: 1%[56.1 µM]; IL-1B inflam inh: 0; HepG2 tox: -77%; TGFb inhibitor: inconclusive; DT40 TDP1 CPT: 6.5µM*; DT40 TDP1 no CPT: 5.2µM*

Screening data from PubChem.
